This note sets out measurements from PubChem BioAssay.

Values joined by “and” are separate entries in the source; they are usually repeats but may differ in a detail not shown here. Identical values can stand only once. Active and inactive are the calls of the source. Unless noted, the rule behind the calls is not given here.

Assay [1] relates to Aerobactin synthetase IucA (Klebsiella pneumoniae). Put plainly: IucA aerobactin synthetase inhibitors, biochemical, Tocris library, absorbance (AID 1345561).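 Note: 100% = enzyme without compound and 0% = no enzyme.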 The note with it: purified IucA enzyme assay, absorbance (OD) read-out; stronger effect = lower value;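 tested at 8 µM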.
The nature of assay [2]: sensitizers of A549 cells to miR-34 induction, primary screen, imaging, A549 dox-inducible miR-34, nuclei and caspase counts (AID 1347080;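 active = compounds whose cell count with miR-34 switched on is under 0.7 times the count with it off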). Particulars: A549 miR-34 inducible, Hoechst nuclei count, 48 h.
Assay [3] can be described thus: viability rescue of complex I mutant cybrids, primary screen, cell-based, galactose medium, ATP luminescence (AID 1645843;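 active = z-score of at least 1.8 in each of two replicates, scored against plate mean and spread of sample wells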;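 note: positive z means more ATP and so rescue of galactose-driven cybrid death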). Particulars: complex I mutant cybrid cells, 72 h, stronger effect = higher value.
Assay [4] in a line: circadian clock period modulators, cell-based, LOPAC library, luminescence reporter (AID 2774).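 Note: values are relative to mean of DMSO wells on each plate.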 The note with it: circadian reporter cells, at 7 µM, actives lie on both sides.
Assay [5] can be described thus: liver-stage malaria parasite growth inhibition, primary screen, cell-based, HepG2, luciferase luminescence, HepG2 viability (AID 624349; in the data active = parasite load remaining mostly below about 12%, no sharp cut-off; inactive = mostly above about 10%;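 note: 100% = mean of DMSO negative control wells on the same plate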). Particulars: P. berghei liver stage in HepG2, luciferase luminescence, concentration not given here; parasite load remaining: stronger effect = lower value; viability: measured here: HepG2 viability without parasites.
Assay [6] in a line: LFS_MB_P medulloblastoma growth inhibition, cell-based, chromothripsis tumors, cisplatin or BGB combos (AID 1671449; in the data active = inhibition above about 80%;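 note: cells exposed for 96 hours; 0% = vehicle DMSO and 100% = killing by high DMSO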). The note with it: LFS_MB_P medulloblastoma cells.
Assay [7] is described as follows: HDN33 neuroblastoma growth inhibition, cell-based, chromothripsis tumors, cisplatin or BGB combos (AID 1671450; in the data active = inhibition above about 80%;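 note: cells exposed to compound for four days; 0% = vehicle DMSO and 100% = cell killing by high DMSO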). Particulars: HDN33 neuroblastoma cells, stronger effect = higher value.
Assay [8] can be described thus: ICB984 medulloblastoma cell growth inhibition, synergistic combos for chromothripsis tumors, cisplatin or BGB combos (AID 1671451).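 Note: cells exposed for 96 hours before readout; 0% = vehicle DMSO and 100% = killing by high DMSO.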 Particulars: ICB984 medulloblastoma cells, drug combinations, stronger effect = higher value.
[9] abbreviates: stronger effect = lower value, cell number ratio, induced over uninduced.
Setting [10] is: measured here: relative caspase fold change +Dox/-Dox.
[11] abbreviates: measured here: total cells with miR-34 induction, stronger effect = lower value.
Setting [12] is: measured here: total cells without miR-34 induction.
The mark [13] stands for this setting: at 0.5 µM, stronger effect = higher value.
Where [14] appears, read: measured here: combination with BGB IC20, at 0.005 µM.
The mark [15] stands for this setting: measured here: combination with BGB IC40, at 0.005 µM.
Where [16] appears, read: measured here: combination with BGB IC40, at 0.05 µM.
Setting [17] is: measured here: combination with cisplatin, at 0.5 µM, stronger effect = higher value.
Where [18] appears, read: measured here: combination with cisplatin, at 5 µM, stronger effect = higher value.
The mark [19] stands for this setting: measured here: with BGB IC20 combination, at 0.5 µM.
The mark [20] stands for this setting: measured here: with cisplatin IC20 combination, at 0.5 µM.
The mark [21] stands for this setting: measured here: 5 uM single agent, at 5 µM.

With `CCCCCCNC(=O)Nc1ccc(S(=O)(=O)Nc2ccc(CCNC[C@H](O)COc3ccc(O)cc3)cc2)cc1`, the remaining activity in assay [1] was 94.3% (inactive). Moreover, the fold change was 0.938 (inactive) in assay [2] (setting [9]) and 1.32 in assay [2] (setting [10]). Further, the cell count in assay [2] (setting [11]) turned out to be 8320; in assay [2] (setting [12]), 8870. Also, the z-score in assay [3] was -0.435 (inactive).

For the compound `CC(C)C1C2CCC(C2)C1N` (configuration not stated), in assay [4], the period change was -0.025 h (inactive). For the same compound, the remaining activity in assay [1] is 119% (inactive). Besides, the fold change is 0.973 (inactive) in assay [2] (setting [9]) and 0.597 in assay [2] (setting [10]). The cell count was found to be 9360 in assay [2] (setting [11]) and 9620 in assay [2] (setting [12]). The z-score in assay [3] is -0.42 (inactive).

For the compound `O=c1cc(N2CCNCC2)oc2c(-c3ccccc3)cccc12`, the parasite load remaining in assay [5] is 25.4% (inactive). In addition, the viability in assay [5] was found to be 90.4%. For the same compound, in assay [1], the remaining activity is 83.1% (inactive). Also, the fold change was 0.968 (inactive) in assay [2] (setting [9]) and 1.21 in assay [2] (setting [10]). Moreover, the cell count was determined as 7780 in assay [2] (setting [11]) and 8040 in assay [2] (setting [12]). Moreover, the z-score in assay [3] is 1.52 (inactive).

Regarding `O=c1cc(N2CCOCC2)nc2c3ccccc3ccn12`, the parasite load remaining in assay [5] was 31.9% (inactive). In addition, in assay [5], the viability was determined as 94.8%. In addition, the remaining activity in assay [1] is 126% (inactive). Also, the fold change in assay [2] (setting [9]) was 0.935 (inactive); in assay [2] (setting [10]), 1.52. Moreover, the cell count in assay [2] (setting [11]) was determined as 8560; in assay [2] (setting [12]), 9160. In addition, the z-score in assay [3] is 1.56 (inactive).

With `COc1[nH]c2ccc(F)cc2c1C(=O)OCC1CCN(CCNS(C)(=O)=O)CC1`, in assay [4], the period change was -0.015 h (inactive). Besides, in assay [1], the remaining activity was 110% (inactive). Besides, the fold change in assay [2] (setting [9]) is 0.927 (inactive); in assay [2] (setting [10]), 0.654. Further, the cell count in assay [2] (setting [11]) is 8220; in assay [2] (setting [12]), 8880. The z-score in assay [3] was -0.185 (inactive).

Take `C=CC(=O)c1ccc2ccccc2c1`: the remaining activity in assay [1] is 118% (inactive). Besides, the fold change in assay [2] (setting [9]) is 0.911 (inactive); in assay [2] (setting [10]) it was 1.23. The cell count in assay [2] (setting [11]) amounted to 8570; in assay [2] (setting [12]), 9410. Also, the z-score in assay [3] is -0.58 (inactive).

In the case of `C#CCN1C(C)=C(C(=O)OC)C(c2cccc([N+](=O)[O-])c2)C(C(=O)OCC)=C1C` (configuration not stated), the period change in assay [4] was -0.025 h (inactive). For the same compound, the remaining activity in assay [1] was 122% (inactive). Besides, the results for the fold change in assay [2] (setting [9]) and in assay [2] (setting [10]) were 0.951 (inactive) and 0.816, respectively. For the same compound, the figures for the cell count in assay [2] (setting [11]) and in assay [2] (setting [12]) were 7120 and 7490, respectively. Moreover, the z-score in assay [3] is -0.3 (inactive).

For the compound `CCCCNC(=O)[C@@H]1Cc2ccccc2N1C(=O)[C@@H](N)CC`, the remaining activity in assay [1] was 110% (inactive). The fold change was 0.978 (inactive) in assay [2] (setting [9]) and 1.76 in assay [2] (setting [10]). For the same compound, the cell count in assay [2] (setting [11]) worked out at 9030; in assay [2] (setting [12]), 9230. For the same compound, the z-score in assay [3] is 0.245 (inactive).

Consider `FC(F)(F)c1cc(CO[C@H]2CCCN[C@H]2c2ccccc2)cc(C(F)(F)F)c1`, for which the period change in assay [4] is 0 h (inactive). Further, the remaining activity in assay [1] was 112% (inactive). The fold change is 1.01 (inactive) in assay [2] (setting [9]) and 0.987 in assay [2] (setting [10]). Moreover, the cell count in assay [2] (setting [11]) came out at 2150; in assay [2] (setting [12]) it was 2140. For the same compound, the z-score in assay [3] was -0.8 (inactive).

As for `Cc1nc2sccn2c(=O)c1CCN1CCC(=C(c2ccccc2)c2ccc(F)cc2)CC1`, the period change in assay [4] was -0.05 h (inactive). Also, the remaining activity in assay [1] is 120% (inactive). For the same compound, the fold change in assay [2] (setting [9]) is 0.974 (inactive); in assay [2] (setting [10]), 1.11. Besides, the cell count in assay [2] (setting [11]) was determined as 7180; in assay [2] (setting [12]) it was 7370. For the same compound, in assay [3], the z-score was -0.655 (inactive).

With `CCCNC(=O)N1N=C(c2ccc(N)cc2)c2cc3c(cc2C1C)OCO3` (configuration not stated), the remaining activity in assay [1] is 101% (inactive). For the same compound, the fold change in assay [2] (setting [9]) is 0.903 (inactive); in assay [2] (setting [10]), 1.06. Also, the cell count in assay [2] (setting [11]) is 8160; in assay [2] (setting [12]), 9040. Further, the z-score in assay [3] was 0.065 (inactive).

As to `COC(=O)[C@H](Cc1ccc([N+](=O)[O-])cc1)NC(=O)c1cccc2ccccc12`, the remaining activity in assay [1] is 101% (inactive). Besides, the fold change in assay [2] (setting [9]) is 0.968 (inactive); in assay [2] (setting [10]), 0.966. Moreover, the results for the cell count in assay [2] (setting [11]) and in assay [2] (setting [12]) were 9700 and 10000, respectively. Besides, in assay [3], the z-score was -0.13 (inactive).

With `O=c1cc(N2CCOCC2)oc2c1ccc1ccccc12`, in assay [5], the parasite load remaining was 36.5% (inactive). The viability in assay [5] came out at 108%. Also, the remaining activity in assay [1] was 119% (inactive). For the same compound, the fold change in assay [2] (setting [9]) was 1.08 (inactive); in assay [2] (setting [10]), 1.44. Besides, the results for the cell count in assay [2] (setting [11]) and in assay [2] (setting [12]) were 6910 and 6380, respectively. For the same compound, in assay [3], the z-score is 1.36 (inactive). The inhibition in assay [6] (setting [13]) was -16% (inactive); in assay [6] (setting [14]), -21.9%; in assay [6] (setting [15]), 39.3%; in assay [6] (setting [16]), -14.5%; in assay [6] (setting [17]) it was -18.2%; in assay [6] (setting [18]), 6.61%. Also, the inhibition in assay [7] (BGB combo, at 5 µM) was -27.9%; in assay [7] (at 0.5 µM), 5.72% (inactive); in assay [7] (cisplatin combo, at 5 µM), -6.14%; in assay [7] (setting [19]), -2.44%; in assay [7] (setting [20]), 15.8%; in assay [7] (single agent, at 5 µM), 4.04%. Besides, the inhibition in assay [8] (BGB IC20 combo, at 0.005 µM) was 3.18%; in assay [8] (BGB IC40 combo, at 0.005 µM), -0.874%; in assay [8] (BGB IC40 combo, at 0.05 µM), -4.91%; in assay [8] (at 0.5 µM), -11.2% (inactive); in assay [8] (cisplatin combo, at 0.05 µM) it was -10.2%; in assay [8] (cisplatin combo, at 0.5 µM), -14.9%. The inhibition in assay [8] (cisplatin combo, at 5 µM) is -15.9%; in assay [8] (setting [21]) it was 0.403%.

On to `COc1cc(C=O)c([N+](=O)[O-])cc1OC`, for which, in assay [1], the remaining activity is 102% (inactive). The fold change in assay [2] (setting [9]) is 0.928 (inactive); in assay [2] (setting [10]), 1.17. For the same compound, the cell count in assay [2] (setting [11]) was 8790; in assay [2] (setting [12]) it was 9460. Besides, in assay [3], the z-score was -0.05 (inactive). In addition, the inhibition in assay [6] (setting [13]) is -16.6% (inactive); in assay [6] (setting [14]), 9.48%; in assay [6] (setting [15]), -5.33%; in assay [6] (setting [16]), 7.41%; in assay [6] (setting [17]), -18.5%; in assay [6] (setting [18]) it was 3.4%. The inhibition in assay [7] (BGB combo, at 5 µM) was -38.7%; in assay [7] (at 0.5 µM), -19.7% (inactive); in assay [7] (cisplatin combo, at 5 µM) it was -6.74%; in assay [7] (setting [19]), -8.97%; in assay [7] (setting [20]), -29.9%; in assay [7] (single agent, at 5 µM), 0.626%. The inhibition in assay [8] (BGB IC20 combo, at 0.005 µM) is -9.07%; in assay [8] (BGB IC40 combo, at 0.005 µM), -48.2%; in assay [8] (BGB IC40 combo, at 0.05 µM) it was -39.8%; in assay [8] (at 0.5 µM), -35.2% (inactive); in assay [8] (cisplatin combo, at 0.05 µM), -45.3%; in assay [8] (cisplatin combo, at 0.5 µM), -48.6%. Further, the inhibition in assay [8] (cisplatin combo, at 5 µM) is -19.2%; in assay [8] (setting [21]), -4.36%.

For the compound `NS(=O)(=O)c1cccc2c1c([N+](=O)[O-])cc1nc(O)c(O)nc12`, in assay [4], the period change is 0.35 h (inactive). The remaining activity in assay [1] is 120% (inactive). Further, the fold change in assay [2] (setting [9]) is 1.03 (inactive) and 0.923 (inactive); in assay [2] (setting [10]), 1.03 and 0.947. Further, the cell count was 11000 and 9080 in assay [2] (setting [11]); 10700 and 9830 in assay [2] (setting [12]). Moreover, the z-score in assay [3] was 0.68 (inactive) and 0.65 (inactive).
